# Laboratory results taken from PubChem BioAssay.
# Values without a mark were called inactive. Active and inactive are the calls of the source. Unless noted, the rule behind the calls is not given here.
# Assay: P. aeruginosa biofilm formation inhibitors, primary screen, PAO1 strain, BacTiter-Glo luminescence, LB-PBS (AID 1144)
# Details: 12 h, higher = more signal
row,SMILES,z-score
1,[N-]=[N+]=Nc1ccccc1C[C@]1(C(=O)NCC(O)CO)N=C(c2ccc(OCCCO)cc2)O[C@H]1c1ccccc1 (some centres undefined),0.382
2,[N-]=[N+]=NCc1ccccc1C[C@@]1(C(=O)NCC(O)CO)N=C(c2ccc(OCCCO)cc2)O[C@@H]1c1ccccc1 (some centres undefined),0.141
3,C=CCN1C(=O)[C@]2(O[C@H](CCO)[C@@H]([Si](C)(C)c3ccc(OC)cc3)[C@@H]2C)c2cc(N(C=O)c3ccccc3)ccc21,-0.2
4,Cc1ccc(S(=O)(=O)N2C[C@@H](C(=O)O)[C@H](Sc3ccccc3)C[C@H]2c2ccccc2)cc1,-0.103
5,COC(=O)[C@]1(Cc2ccccc2)N=C(c2ccc(OCCCO)cc2)O[C@@H]1c1ccccc1N=[N+]=[N-],-0.441
6,C=CC[C@]1(C(N)=O)N=C(c2ccc(OCCCO)cc2)O[C@H]1c1ccccc1,-0.717
7,[N-]=[N+]=Nc1ccccc1[C@H]1OC(c2ccc(OCCCO)cc2)=N[C@@]1(Cc1ccccc1)C(=O)N1CCOCC1,-0.622
8,O=C1NC(=O)C2C1C=CC(C(O)c1ccc(-c3ccccc3)s1)N2Nc1ccc(Cl)cc1Cl (centres undefined),-1.77
9,NCCCCCNC(=O)[C@H]1C[C@H]2C(=O)N3CCC[C@H]3C(=O)N2[C@H]1c1ccc(O)cc1,-0.12
10,CC(=O)n1cc(C(O)C2C=CC3C(=O)NC(=O)C3N2Nc2ccccn2)c2ccccc21 (centres undefined),-0.781
11,CO[C@H]1O[C@H](CO)[C@@H](OC(=O)Nc2cccc(F)c2)[C@H](OC(=O)Nc2ccccc2)[C@H]1OC(=O)Nc1ccccc1,-0.703
12,CO[C@H]1O[C@H](CO)[C@@H](OC(=O)Nc2ccccc2-c2ccccc2)[C@H](OC(=O)Nc2ccccc2-c2ccccc2)[C@@H]1OC(=O)Nc1ccccc1-c1ccccc1,-0.399
13,O=C(NCc1ccccc1)[C@@H]1c2ccccc2C(=O)N(C2Cc3ccccc3C2)[C@H]1c1ccc(CO)cc1,0.317
14,O=C1C2C=CC(C(O)c3ccc(-c4ccccc4)s3)N(Nc3ccccc3)C2C(=O)N1c1ccccc1 (centres undefined),-1.25
15,Cc1c(NC(=O)/C(C#N)=C/c2cccc([N+](=O)[O-])c2)c(=O)n(-c2ccccc2)n1C,-1.97
16,O=C1C2C=CC(C(O)c3c(F)cccc3Cl)N(Nc3ccccc3F)C2C(=O)N1c1ccccc1 (centres undefined),-0.563
17,NCCCCCCNC(=O)[C@H]1C[C@H]2C(=O)N[C@@H](Cc3ccccc3)C(=O)N2[C@H]1c1cccc(OCCO)c1,-0.687
18,CN(C)CCCC[C@@H]1NC(=O)[C@H]2C[C@@H](C(=O)NCCCCCN)[C@@H](c3cccc(OCCO)c3)N2C1=O,0.767
19,O=C(NCCN1CCOCC1)[C@@H]1c2ccccc2C(=O)N(Cc2cc(C(F)(F)F)cc(C(F)(F)F)c2)[C@H]1c1ccc(CO)cc1,0.623
20,COc1ccc([Si](C)(C)[C@@H]2[C@@H](CC(=O)N3Cc4ccccc4C[C@H]3CO)O[C@]3(C(=O)N(Cc4cccc(N5CCC5=O)c4)c4ccccc43)[C@H]2C)cc1,-0.0211
21,CN1C(=O)C2C=CC(C(O)c3c(F)cccc3Cl)N(NC(=O)OC(C)(C)C)C2C1=O (centres undefined),0.232
22,O=C1OCCC/C=C\[C@H]2OC34C=CCN(c5ccc6ccccc6c5)C(=O)[C@H]3N(CCCCCO)C(=O)[C@@H]4C12 (some centres undefined),2.33
23,COc1ccc([Si](C)(C)[C@H]2[C@H](CC(=O)N3CCC[C@H]3CO)O[C@@]3(C(=O)N(Cc4cccc(N5CCOC5=O)c4)c4ccccc43)[C@@H]2C)cc1,0.621
24,COCC(=C=CC[C@H](O)c1cccc(OCCO)c1)CCO,-0.833
25,C=CCC(OC(C)=O)[C@@H]1[C@@H](N(Cc2ccc(-c3cccc(C(F)(F)F)c3)o2)C(=O)c2cccc3ccccc23)c2cc(OCCCO)ccc2N1C(=O)Cc1ccc2ccccc2c1 (some centres undefined),0.318
26,COCCOC(=O)N1C(=O)[C@@]2(c3ccccc31)[C@H](C(=O)N1CCCCCCC1)[C@H]1C(=O)O[C@H](c3ccccc3)[C@H](c3ccccc3)N1[C@@H]2c1ccc(OCCO)cc1,-0.276

# Assay: CREB reporter modulators without forskolin, primary screen, cell-based, PC12, CRE-LacZ reporter, unstimulated (AID 1145)
# Details: no forskolin, luminescence, 4.5 h, higher = more signal, called active from +8 up or from −8 down
row,SMILES,z-score
1,COC(=O)[C@@]1(Cc2ccc(OC)cc2)[C@H]2c3cc(C(=O)N4CCCC4)n(Cc4nc5ccccc5[nH]4)c3C[C@H]2CN1C(=O)c1ccccc1,-0.182
2,COc1ccc(NC(=O)O[C@H]2[C@H](OC(=O)c3cc4ccccc4[nH]3)[C@@H](OC(=O)c3cc4ccccc4[nH]3)[C@@H](OC)O[C@@H]2CO)cc1,1.84
3,C=C(CCCC)C(=O)CC[C@@H](OC(C)=O)c1ccc(CO)o1,-0.35
4,O=C1[C@H]2C=C(I)[C@H](C[C@@H]2OCCCCO)[C@@]12CO2,-0.235
5,COCCCNC(=O)[C@@]1(Cc2ccccc2)N=C(c2ccc(OCCCO)cc2)O[C@H]1c1ccccc1CN=[N+]=[N-],0.447
6,CN(C)CCCCCCNC(=O)[C@@H]1C[C@@H]2C(=O)N3CCC[C@H]3C(=O)N2[C@@H]1c1ccc(O)cc1,0.561
7,COc1ccc([C@H]2C[C@H]3C(Br)=C[C@@]2(CO)C(=O)[C@]32CO2)cc1,0.309
8,C=CCNC(=O)[C@@H]1[C@H]2C(=O)O[C@H](c3ccccc3)[C@H](c3ccccc3)N2[C@H](c2ccc(OCCO)cc2)[C@@]12C(=O)N(C(=O)OCCOC)c1ccc(C#CCNC(N)=O)cc12,0.505
9,CS(=O)(=O)CCOC(=O)C1=CC(CCCO)=CC(c2ccc(CN3CCCC3)cc2)N(Cc2cccc(OC(F)(F)F)c2)C=C1C(=O)OCCS(C)(=O)=O (centres undefined),4.56
10,COCCOC(=O)N1C(=O)[C@@]2(c3cc(C#CC4(O)CCCCCC4)ccc31)[C@H](C(=O)Nc1nc3ccccc3s1)[C@H]1C(=O)O[C@H](c3ccccc3)[C@H](c3ccccc3)N1[C@@H]2c1ccc(OCCO)cc1,-0.748
11,[N-]=[N+]=Nc1ccccc1C[C@]1(C(=O)NCC(O)CO)N=C(c2ccc(OCCCO)cc2)O[C@H]1c1ccccc1 (some centres undefined),1.19
12,[N-]=[N+]=NCc1ccccc1C[C@@]1(C(=O)NCC(O)CO)N=C(c2ccc(OCCCO)cc2)O[C@@H]1c1ccccc1 (some centres undefined),1.8
13,C=CCN1C(=O)[C@]2(O[C@H](CCO)[C@@H]([Si](C)(C)c3ccc(OC)cc3)[C@@H]2C)c2cc(N(C=O)c3ccccc3)ccc21,32.2 (active)
14,Cc1ccc(S(=O)(=O)N2C[C@@H](C(=O)O)[C@H](Sc3ccccc3)C[C@H]2c2ccccc2)cc1,-0.667
15,COC(=O)[C@]1(Cc2ccccc2)N=C(c2ccc(OCCCO)cc2)O[C@@H]1c1ccccc1N=[N+]=[N-],1.34
16,C=CC[C@]1(C(N)=O)N=C(c2ccc(OCCCO)cc2)O[C@H]1c1ccccc1,0.652
17,[N-]=[N+]=Nc1ccccc1[C@H]1OC(c2ccc(OCCCO)cc2)=N[C@@]1(Cc1ccccc1)C(=O)N1CCOCC1,-0.0341

row,SMILES,z-score
1,O=C1NC(=O)C2C1C=CC(C(O)c1ccc(-c3ccccc3)s1)N2Nc1ccc(Cl)cc1Cl (centres undefined),-0.136
2,NCCCCCNC(=O)[C@H]1C[C@H]2C(=O)N3CCC[C@H]3C(=O)N2[C@H]1c1ccc(O)cc1,0.285
3,CC(=O)n1cc(C(O)C2C=CC3C(=O)NC(=O)C3N2Nc2ccccn2)c2ccccc21 (centres undefined),-0.14
4,CO[C@H]1O[C@H](CO)[C@@H](OC(=O)Nc2cccc(F)c2)[C@H](OC(=O)Nc2ccccc2)[C@H]1OC(=O)Nc1ccccc1,-0.0484
5,CO[C@H]1O[C@H](CO)[C@@H](OC(=O)Nc2ccccc2-c2ccccc2)[C@H](OC(=O)Nc2ccccc2-c2ccccc2)[C@@H]1OC(=O)Nc1ccccc1-c1ccccc1,0.391
6,O=C(NCc1ccccc1)[C@@H]1c2ccccc2C(=O)N(C2Cc3ccccc3C2)[C@H]1c1ccc(CO)cc1,0.764
7,O=C1C2C=CC(C(O)c3ccc(-c4ccccc4)s3)N(Nc3ccccc3)C2C(=O)N1c1ccccc1 (centres undefined),0.0569
8,Cc1c(NC(=O)/C(C#N)=C/c2cccc([N+](=O)[O-])c2)c(=O)n(-c2ccccc2)n1C,-0.554
9,O=C1C2C=CC(C(O)c3c(F)cccc3Cl)N(Nc3ccccc3F)C2C(=O)N1c1ccccc1 (centres undefined),0.243
10,NCCCCCCNC(=O)[C@H]1C[C@H]2C(=O)N[C@@H](Cc3ccccc3)C(=O)N2[C@H]1c1cccc(OCCO)c1,-0.545
11,CN(C)CCCC[C@@H]1NC(=O)[C@H]2C[C@@H](C(=O)NCCCCCN)[C@@H](c3cccc(OCCO)c3)N2C1=O,0.155
12,O=C(NCCN1CCOCC1)[C@@H]1c2ccccc2C(=O)N(Cc2cc(C(F)(F)F)cc(C(F)(F)F)c2)[C@H]1c1ccc(CO)cc1,0.468
13,COc1ccc([Si](C)(C)[C@@H]2[C@@H](CC(=O)N3Cc4ccccc4C[C@H]3CO)O[C@]3(C(=O)N(Cc4cccc(N5CCC5=O)c4)c4ccccc43)[C@H]2C)cc1,2.03
14,CN1C(=O)C2C=CC(C(O)c3c(F)cccc3Cl)N(NC(=O)OC(C)(C)C)C2C1=O (centres undefined),0.622
15,O=C1OCCC/C=C\[C@H]2OC34C=CCN(c5ccc6ccccc6c5)C(=O)[C@H]3N(CCCCCO)C(=O)[C@@H]4C12 (some centres undefined),0.601
16,COc1ccc([Si](C)(C)[C@H]2[C@H](CC(=O)N3CCC[C@H]3CO)O[C@@]3(C(=O)N(Cc4cccc(N5CCOC5=O)c4)c4ccccc43)[C@@H]2C)cc1,0.395
